# According to the supplement of paper PMC6953052:
# “And” between values parts separate entries of the source, which are not always exact repeats. Equal entries are not always repeated. The full ranking holds about 1,700 compounds; the median of “fraction of GFP-LC3-positive cells (≥5 vesicles/cell)” is about 0.43, and the highest 2% start at about 0.81. For the sample, the highest values were picked, then their nearest neighbours and some compounds at random.
# System: CbCln3 Δex7/8/Δex7/8 GFP-LC3 cerebellar neuronal cells
# Assay: fraction of GFP-LC3-positive cells (≥5 vesicles/cell); higher = more autophagosome accumulation
# Method in brief: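 Compound (~50 nL in DMSO) was pin-transferred in duplicate onto wild-type or mutant CbCln3 cerebellar cells stably expressing GFP-LC3, seeded at 2 × 10^3/well in 384-well plates, for 24 h at 33 °C. After fixation in 3.2% PFA, three fields per well were imaged at 10×. The value reported is the duplicate average of the fraction of cells meeting a vesicle-count threshold, with CellProfiler counting GFP-LC3 vesicles per cell and out-of-focus images excluded. Cells met the threshold at 5 or more vesicles.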
row,SMILES,fraction of GFP-LC3-positive cells
1,CC(C)NC[C@H](O)COc1cccc2ccccc12.Cl [(S)-propranolol hydrochloride],0.275
2,COc1cc(/C=C/C(=O)N2CCC=CC2=O)cc(OC)c1OC [Piperlongumine],0.901
3,COc1cc(C(=O)OCCCN2CCCN(CCCOC(=O)c3cc(OC)c(OC)c(OC)c3)CC2)cc(OC)c1OC.Cl.Cl [Dilazep dihydrochloride],0.699
4,COC(=O)[C@H]1[C@H]2C[C@@H]3c4[nH]c5cc(OC)ccc5c4CCN3C[C@H]2C[C@@H](OC(=O)/C=C/c2cc(OC)c(OC)c(OC)c2)[C@@H]1OC [Rescinnamin],0.292
5,CN(C)CCC(c1ccccc1)c1ccccn1.O=C(O)/C=C\C(=O)O (centres undefined) [Pheniramine maleate],0.47
6,COc1cc(-c2ccc(=O)[nH]n2)ccc1OC(F)F [zardaverine],0.33
7,CCCCCCCC/C=C/CCCCCCCCCC(=O)O [11(E)-Eicosenoic acid],0.25
8,CCCCCCCC/C=C/CCCCCCCCCC(=O)O [5561-99-9 11(Z)-Eicosenoic acid],0.401
9,Cl.Cl.OCCN1CCN(CC/C=C2/c3ccccc3Sc3ccc(C(F)(F)F)cc32)CC1 [Flupentixol dihydrochloride cis-(Z)],0.291
10,CCCCC/C=C\C[C@@H](O)/C=C/C=C\CCC(=O)O [Tetranor-12(R)-HETE],0.513
11,CC(C)NCC(O)COc1cccc2ccccc12.Cl (stereo in doubt) [(R)-Propranolol hydrochloride],0.486
12,C[C@@H]1C/C=C/C=C/C=C/C=C/[C@H](O[C@@H]2O[C@H](C)[C@@H](O)[C@H](N)[C@@H]2O)C[C@@H]2O[C@](O)(C[C@@H](O)C[C@H]3OC3/C=C/C(=O)O1)C[C@H](O)[C@H]2C(=O)O (some centres undefined) [Natamycin],0.298
13,NS(=O)(=O)c1cc(C(=O)O)c(NCc2ccco2)cc1Cl [Furosemide],0.511
14,CCC(C)[C@H](NS(=O)(=O)c1cccc2ccccc12)C(=O)N[C@H](C=O)Cc1c[nH]c2ccccc12 (some centres undefined),0.69 and 0.692
15,CCN[C@H]1C[C@H](C)S(=O)(=O)c2sc(S(N)(=O)=O)cc21.Cl [Dorzolamide hydrochloride],0.432
16,C=C1c2c(Cl)ccc(O)c2C(=O)C2=C(O)[C@]3(O)C(=O)C(C(N)=O)=C(O)[C@@H](N(C)C)[C@@H]3[C@@H](O)C12.O=C(O)c1cc(S(=O)(=O)O)ccc1O (some centres undefined) [Meclocycline sulfosalicylate],0.345
17,CCc1cc(C(N)=S)ccn1 [Ethionamide],0.393
18,O=C(CCNNC(=O)c1ccncc1)NCc1ccccc1 [Nialamide],0.406
19,Clc1cccc(Nc2nnc(-c3ccccc3)c3ccccc23)c1,0.522
20,CC[C@H](C)C(=O)O[C@H]1C[C@@H](C)C=C2C=C[C@H](C)[C@H](CC[C@@H]3C[C@@H](O)CC(=O)O3)[C@H]21 [Lovastatin],0.0901
21,C=CC(N)CCC(=O)O (centres undefined) [Vigabatrin],0.474
22,O=C(O)CCCC[C@@H]1SC[C@@H]2NC(=O)N[C@@H]21 [Biotin],0.393
23,CCN(CC)CCOCCOC(=O)C1(c2ccccc2)CCCC1.O=C(O)CC(O)(CC(=O)O)C(=O)O [Carbetapentane citrate],0.469

row,SMILES,fraction of GFP-LC3-positive cells
1,NS(=O)(=O)c1cc(C(=O)O)cc(N2CCCC2)c1Oc1ccccc1 [Piretanide],0.344
2,CC(C(=O)O)c1ccc(C(=O)c2ccccc2)s1 (centres undefined) [Tiaprofenic acid],0.467
3,CN(C(Cc1ccc(OS(=O)(=O)c2cccc3cnccc23)cc1)C(=O)N1CCN(c2ccccc2)CC1)S(=O)(=O)c1cccc2cnccc12 (centres undefined),0.324 and 0.255
4,CCCCCCCCCCCCCCCCCCOC[C@@H](O)COP(=O)([O-])OCC[N+](C)(C)C,0.362
5,Cc1cc2cc3c(C)cc(=O)oc3c(C)c2o1 [Trioxsalen],0.357
6,COc1cc(C)nc(-n2nc(C)cc2OC)n1 [Epirizole],0.324
7,C[N+]1(CCCCC[N+]2(C)CCCC2)CCCC1.O=C([O-])[C@H](O)[C@@H](O)C(=O)O.O=C([O-])[C@H](O)[C@@H](O)C(=O)O [Pentolinium bitartrate],0.493
8,COC(=O)C1=C(C)NC(C)=C(C(=O)OCCN(C)Cc2ccccc2)C1c1cccc([N+](=O)[O-])c1 (centres undefined) [Nicardipine],0.146
9,Nc1nc(S)c2ncn([C@@H]3O[C@H](CO)[C@@H](O)[C@H]3O)c2n1 [Thioguanosine],0.576
10,Nc1ncn(C2O[C@H](CO)[C@@H](O)[C@H]2O)c(=O)n1 (some centres undefined) [Azacytidine-5],0.861
11,Nc1ncnc2c1ncn2C1O[C@H](CO)[C@@H](O)[C@@H]1O (some centres undefined) [Vidarabine],0.406
12,Nc1ccc(S(=O)(=O)Nc2ncccn2)cc1 [Sulfadiazine],0.438
13,C=C1CC[C@H](O)C/C1=C/C=C1\CCC[C@]2(C)[C@@H]([C@H](C)CCCC(C)C)CC[C@@H]12 [Cholecalciferol],0.281
14,Oc1cc(O)c2c(c1)O[C@H](c1ccc(O)c(O)c1)[C@@H](O)C2 [Epicatechin-(-)],0.438
15,NS(=O)(=O)c1cc2c(cc1C(F)(F)F)NCNS2(=O)=O [Hydroflumethiazide],0.451
16,C[C@@H](O)CCC[C@H](O)/C=C/[C@@H]1[C@@H](C/C=C\CCCC(=O)O)[C@@H](O)C[C@H]1O [19(R)-Hydroxy-prostaglandin F2a],0.532
17,O=C(NCCNCC(O)COc1ccc(O)cc1)N1CCOCC1.O=C(NCCNCC(O)COc1ccc(O)cc1)N1CCOCC1.O=C(O)/C=C/C(=O)O (centres undefined) [Xamoterol hemifumarate],0.32
18,COc1cc([C@@H]2c3cc4c(cc3[C@@H](OC3OC5COC(C)OC5C(O)C3O)[C@H]3COC(=O)[C@H]23)OCO4)cc(OC)c1O (some centres undefined) [etoposide],0.664
19,Cc1cccc(C)c1NC(=O)C(C)N.Cl (centres undefined) [Tocainide hydrochloride],0.504
20,Cl.c1ccc(CC2=NCCN2)cc1 [Tolazoline hydrochloride],0.508
21,C=CC(=O)c1ccc2ccccc2c1,0.499
22,NC[C@H]1CC[C@H](C(=O)O)CC1 [Tranexamic acid],0.53
23,CC(=O)OC(C)C[N+](C)(C)C.[Cl-] (centres undefined) [Methacholine chloride],0.309

row,SMILES,fraction of GFP-LC3-positive cells
1,CCCc1cc(=O)[nH]c(=S)[nH]1 [Propylthiouracil],0.375
2,COC(=O)/C=C/c1cc(O)ccc1O,0.924
3,O=C(O)/C=C/c1ccc(O)c(O)c1 [Caffeic acid],0.359
4,COc1ccc(C(=O)c2ccccc2)c(O)c1 [Oxybenzone],0.465
5,CCC[C@@H]1C[C@@H](C(=O)N[C@@H](C2O[C@H](SC)[C@H](O)[C@@H](O)[C@H]2O)[C@H](C)Cl)N(C)C1.Cl (some centres undefined) [Clindamycin hydrochloride],0.462
6,O=C1Nc2ccc([N+](=O)[O-])cc2C1=O [5-Nitroisatin],0.469
7,CCCCNc1cc(C(=O)O)cc(S(N)(=O)=O)c1Oc1ccccc1 [bumetanide],0.319
8,CCCCN(CCCC)CCC(O)c1cc2c(Cl)cc(Cl)cc2c2cc(C(F)(F)F)ccc12.Cl (centres undefined) [Halofantrine hydrochloride],0.319
9,CCCCC[C@H](O)/C=C/C=C\C=C\C=C\[C@@H](O)[C@@H](O)CCCC(=O)O [Lipoxin A4],0.498
10,"OCC(O)CN1CCN(c2ccccc2)CC1 (racemic) [Dropropizine (R,S)]",0.442
11,Cl.OC(CCN1CCCCC1)(c1ccccc1)C1C[C@@H]2C=C[C@H]1C2 (some centres undefined) [Biperiden hydrochloride],0.447
12,CC[N+](CC)(CC(=O)Nc1c(C)cccc1C)Cc1ccccc1.O=C([O-])c1ccccc1 [Denatonium benzoate],0.424
13,"Nc1ncnc2c1ncn2[C@@H]1O[C@@H]2COP(=O)(O)OC2C1O (single isomer, unassigned; (-)) [(-)-Adenosine 3',5'-cyclic monophosphate]",0.271
14,COCCOC(=O)C1=C(C)NC(C)=C(C(=O)OC(C)C)C1c1cccc([N+](=O)[O-])c1 (centres undefined) [Nimodipine],0.35
15,Cl.N=C(N)NC(=O)c1nc(Cl)c(N)nc1N.O.O [Amiloride hydrochloride dihydrate],0.398
16,CC(=O)O[C@H]1C(=O)[C@@]2(C)C([C@H](OC(=O)c3ccccc3)[C@]3(O)C[C@H](OC(=O)[C@H](O)[C@@H](NC(=O)c4ccccc4)c4ccccc4)C(C)=C1C3(C)C)[C@]1(OC(C)=O)CO[C@@H]1C[C@@H]2O (some centres undefined) [taxol =paclitaxel],0.89
17,CC(=O)O[C@H]1C(=O)[C@@]2(C)[C@H]([C@H](OC(=O)c3ccccc3)[C@]3(O)C[C@H](OC(=O)[C@H](O)[C@@H](NC(=O)c4ccccc4)c4ccccc4)C(C)=C1C3(C)C)[C@]1(OC(C)=O)CO[C@@H]1C[C@@H]2O [Paclitaxel],0.843
18,COc1c(C=O)c(O)cc2c1C(=O)c1ccccc1C2=O [damnacanthal],0.173
19,"O.Oc1cc(O)c2c(c1)OC(c1ccc(O)c(O)c1)C(O)C2 (racemic) [Catechin-(+,-) hydrate]",0.337
20,CC/C=C\C[C@H](O)/C=C/C=C\C/C=C\C/C=C\CCCC(=O)O,0.434
21,CCCCCCCC/C=C/CCCCCCCCC(=O)O [10(Z)-Nonadecenoic acid],0.551
22,CCCCCCCC/C=C/CCCCCCCCC(=O)O [10(E)-Nonadecenoic acid],0.516
23,NC[C@H]1O[C@H](O[C@H]2[C@H](O)[C@@H](O[C@H]3O[C@H](CO)[C@@H](O)[C@H](N)[C@H]3O)[C@H](N)C[C@@H]2N)[C@H](N)C[C@@H]1O [Tobramycin],0.5
